# This is one part of a sample in which the strongest signals are shown more often than they occur.
# B1: SJCP1084 (Schistosoma japonicum) (protein)
# chain: MRIINLVIISTALLLINLLQTKSQANGEDTKNGTPDDPGLTKSTELKVEVQALLKDKKTNMRVKWNENLLDNTKPEYHNLRDEACELLLQIVRSVVPLSQDDGECKDVTFTKYVVGTKDGAVNVKLTITFKDSVAINQKPMDLKLKLENDFKNLQSESTLKATKPTFTVKVEKRLIPISKPQTTPPTTAKNDASKENVGDIGGEDSTVPTAAPATAASANEEKDEGDKDNKDSQHPNVLTSNVNDRNLIIALVALMILAIGVALTAAVKQR
# Columns and labels:
# Experiment in all cases: glycan array binding signal (z-score within array); higher = stronger binding
# Details in all cases: glycan notation: IUPAC condensed, linker removed
# [1] = target: Gal(b1-4)GlcNAc(b1-3)Gal(b1-4)GlcNAc(b1-3)Gal(b1-4)GlcNAc(b1-3)Gal(b1-4)GlcNAc(b1-3)Gal(b1-4)GlcNAc(b1-2)Man(a1-3)[Gal(b1-4)GlcNAc(b1-3)Gal(b1-4)GlcNAc(b1-3)Gal(b1-4)GlcNAc(b1-3)Gal(b1-4)GlcNAc(b1-3)Gal(b1-4)GlcNAc(b1-2)Man(a1-6)]Man(b1-4)GlcNAc(b1-4)[Fuc(a1-6)]GlcNAc
# Summary of the method: (§1)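 Glycan array binding is given as a within-array Z-score, which can be read as non-binding when negative. The arrays, 3228 of them, came from the Consortium for Functional Glycomics database and were retained only where the protein sequence was available. Z-scores were averaged across arrays of the same protein sequence at different concentrations or buffers and across linkers.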
# [2] = target: Gal(b1-4)GlcNAc(b1-3)Gal(b1-4)GlcNAc(b1-3)Gal(b1-4)GlcNAc(b1-3)Gal(b1-4)GlcNAc(b1-3)Gal(b1-4)GlcNAc(b1-2)[Gal(b1-4)GlcNAc(b1-3)Gal(b1-4)GlcNAc(b1-3)Gal(b1-4)GlcNAc(b1-3)Gal(b1-4)GlcNAc(b1-3)Gal(b1-4)GlcNAc(b1-6)]Man(a1-6)[Gal(b1-4)GlcNAc(b1-3)Gal(b1-4)GlcNAc(b1-3)Gal(b1-4)GlcNAc(b1-3)Gal(b1-4)GlcNAc(b1-3)Gal(b1-4)GlcNAc(b1-2)Man(a1-3)]Man(b1-4)GlcNAc(b1-4)[Fuc(a1-6)]GlcNAc
# Summary of the method: as §1
# [3] = target: Gal(b1-4)GlcNAc(b1-3)Gal(b1-4)GlcNAc(b1-3)[Gal(b1-4)GlcNAc(b1-3)Gal(b1-4)GlcNAc(b1-6)]GalNAc
# Summary of the method: as §1
# Gal3S(b1-4)GlcNAc = target: Gal3S(b1-4)GlcNAc
# Summary of the method: as §1
# [4] = target: GalNAc(b1-3)Gal(a1-4)Gal(b1-4)GlcNAc
# Summary of the method: as §1
# [5] = target: GlcNAc(a1-4)Gal(b1-4)GlcNAc(b1-3)Gal(b1-4)[Fuc(a1-3)]GlcNAc(b1-3)Gal(b1-4)[Fuc(a1-3)]GlcNAc
# Summary of the method: as §1
# [6] = target: GlcNAc(b1-3)Gal(b1-4)GlcNAc(b1-3)Gal(b1-4)GlcNAc(b1-2)Man(a1-3)[GlcNAc(b1-3)Gal(b1-4)GlcNAc(b1-3)Gal(b1-4)GlcNAc(b1-2)Man(a1-6)]Man(b1-4)GlcNAc(b1-4)GlcNAc
# Summary of the method: as §1
# [7] = target: GlcNAc(b1-3)Gal(b1-4)GlcNAc(b1-3)Gal(b1-4)GlcNAc(b1-3)Gal(b1-4)GlcNAc(b1-2)Man(a1-3)[GlcNAc(b1-3)Gal(b1-4)GlcNAc(b1-3)Gal(b1-4)GlcNAc(b1-3)Gal(b1-4)GlcNAc(b1-2)Man(a1-6)]Man(b1-4)GlcNAc(b1-4)[Fuc(a1-6)]GlcNAc
# Summary of the method: as §1
# [8] = target: GlcNAc(b1-3)Gal(b1-4)GlcNAc(b1-3)Gal(b1-4)GlcNAc(b1-3)Gal(b1-4)GlcNAc(b1-3)Gal(b1-4)GlcNAc(b1-2)Man(a1-3)[GlcNAc(b1-3)Gal(b1-4)GlcNAc(b1-3)Gal(b1-4)GlcNAc(b1-3)Gal(b1-4)GlcNAc(b1-3)Gal(b1-4)GlcNAc(b1-2)Man(a1-6)]Man(b1-4)GlcNAc(b1-4)[Fuc(a1-6)]GlcNAc
# Summary of the method: as §1
# [9] = target: GlcNAc(b1-3)Gal(b1-4)GlcNAc(b1-3)Gal(b1-4)GlcNAc(b1-3)Gal(b1-4)GlcNAc(b1-3)Gal(b1-4)GlcNAc(b1-2)[GlcNAc(b1-3)Gal(b1-4)GlcNAc(b1-3)Gal(b1-4)GlcNAc(b1-3)Gal(b1-4)GlcNAc(b1-3)Gal(b1-4)GlcNAc(b1-6)]Man(a1-6)[GlcNAc(b1-3)Gal(b1-4)GlcNAc(b1-3)Gal(b1-4)GlcNAc(b1-3)Gal(b1-4)GlcNAc(b1-3)Gal(b1-4)GlcNAc(b1-2)Man(a1-3)]Man(b1-4)GlcNAc(b1-4)[Fuc(a1-6)]GlcNAc
# Summary of the method: as §1
# GlcNAc(b1-3)Man = target: GlcNAc(b1-3)Man
# Summary of the method: as §1
# [10] = target: Neu5Ac(a2-3)Gal(b1-3)GalNAc
# Summary of the method: as §1
# [11] = target: Neu5Ac(a2-3)Gal(b1-3)GalNAc(b1-4)[Neu5Ac(a2-3)]Gal(b1-4)Glc
# Summary of the method: as §1
# [12] = target: Neu5Ac(a2-3)Gal(b1-3)GlcNAc(b1-2)Man(a1-3)[GlcNAc(b1-4)][Neu5Ac(a2-3)Gal(b1-3)GlcNAc(b1-2)Man(a1-6)]Man(b1-4)GlcNAc(b1-4)GlcNAc
# Summary of the method: as §1
# [13] = target: Neu5Ac(a2-3)Gal(b1-3)[Neu5Ac(a2-6)]GalNAc
# Summary of the method: as §1
# [14] = target: Neu5Ac(a2-3)Gal(b1-4)GlcNAc(b1-2)Man(a1-3)[Neu5Ac(a2-3)Gal(b1-4)GlcNAc(b1-2)Man(a1-6)]Man(b1-4)GlcNAc(b1-4)GlcNAc
# Summary of the method: as §1
# [15] = target: Neu5Ac(a2-3)Gal(b1-4)GlcNAc(b1-3)Gal(b1-3)GlcNAc
# Summary of the method: as §1
# [16] = target: Neu5Ac(a2-3)Gal(b1-4)GlcNAc(b1-3)Gal(b1-4)GlcNAc(b1-2)Man(a1-3)[Neu5Ac(a2-3)Gal(b1-4)GlcNAc(b1-3)Gal(b1-4)GlcNAc(b1-2)Man(a1-6)]Man(b1-4)GlcNAc(b1-4)GlcNAc
# Summary of the method: as §1
# [17] = target: Neu5Ac(a2-3)Gal(b1-4)GlcNAc(b1-3)Gal(b1-4)[Fuc(a1-3)]GlcNAc
# Summary of the method: as §1
# [18] = target: Neu5Ac(a2-3)Gal(b1-4)[Fuc(a1-3)]GlcNAc(b1-3)Gal(b1-4)[Fuc(a1-3)]GlcNAc(b1-3)Gal(b1-4)[Fuc(a1-3)]GlcNAc
# Summary of the method: as §1
# [19] = target: Neu5Ac(a2-3)[GalNAc(b1-4)]Gal(b1-4)Glc
# Summary of the method: as §1
# [20] = target: Neu5Ac(a2-6)Gal(b1-3)GlcNAc(b1-3)[Gal(b1-4)GlcNAc(b1-6)]Gal(b1-4)Glc
# Summary of the method: as §1
# [21] = target: Neu5Ac(a2-8)Neu5Gc(a2-3)Gal(b1-4)GlcNAc
# Summary of the method: as §1
binder,measurement,setting,value
B1,glycan array binding signal (z-score),[1],4.28
same,glycan array binding signal (z-score),[2],4.79
same,glycan array binding signal (z-score),[3],1.47
same,glycan array binding signal (z-score),Gal3S(b1-4)GlcNAc,-0.79
same,glycan array binding signal (z-score),[4],0.632
same,glycan array binding signal (z-score),[5],2.09
same,glycan array binding signal (z-score),[6],1.03
same,glycan array binding signal (z-score),[7],1.66
same,glycan array binding signal (z-score),[8],-0.466
same,glycan array binding signal (z-score),[9],2.68
same,glycan array binding signal (z-score),GlcNAc(b1-3)Man,0.248
same,glycan array binding signal (z-score),[10],-0.71
same,glycan array binding signal (z-score),[11],-0.565
same,glycan array binding signal (z-score),[12],-0.628
same,glycan array binding signal (z-score),[13],-0.036
same,glycan array binding signal (z-score),[14],0.105
same,glycan array binding signal (z-score),[15],-0.757
same,glycan array binding signal (z-score),[16],-0.701
same,glycan array binding signal (z-score),[17],-0.263
same,glycan array binding signal (z-score),[18],0.379
same,glycan array binding signal (z-score),[19],-0.474
same,glycan array binding signal (z-score),[20],-0.092
same,glycan array binding signal (z-score),[21],-0.605

# — the supplement of paper PMC8728848
